A selection follows.
aSyn UTR act: Activators via SNCA 5'UTR binding, MLPCN; alpha-synuclein 5'UTR reporter, activators screen; activity score, % (tested at 7.5 µM), hits read low; actives 7.1% (n = 300,000); AID 1814, 2009; in the data active means activity score below about -60%
The depositor's hits bear a star.

SMILES | aSyn UTR act
CCc1nnc(NC(=O)c2sc3nc4c(cc3c2N)CCCCC4)s1 | -138.4*
Nc1ccccc1C(=O)Nc1nccs1 | -103.0*
Cc1ccc(-c2csc(NC(=O)CSc3nc(C)cs3)n2)cc1 | -159.9*
Cc1ccc2c(CC(=O)Nc3ccc(N4CCN(C)CC4)cc3C)coc2c1 | -67.6*
NC(N)=N/N=C/c1ccc(OCc2ccccc2)cc1 | -69.5*
Cn1nnnc1SCc1ccc(C(=O)Nc2ccc(Br)cc2)cc1 | -185.7*
O=C(CCS(=O)(=O)c1cccs1)N1CCCC1 | -124.5*
O=C1c2ccccc2C(Nc2ccc3c(c2)OCCO3)N1Cc1ccc2c(c1)OCO2 (stereo unspecified) | -72.3*
COc1ccccc1OCC(=O)N/N=C/c1c(O)ccc2ccccc12 | 59.6
Cc1csc(NC(=O)c2nc3nc(C)cc(C)n3n2)n1 | -90.0*
CCc1ccccc1NC(=O)c1cccc(NC(=O)/C=C/c2ccco2)c1 | -100.0*
CCOC(=O)N1N=C(c2ccccc2)CC1(O)C(F)(F)F (stereo unspecified) | -75.4*
COc1ccc(-c2nnc(SCC(C)C)o2)cc1 | -101.9*
CC(C)(C)c1ccc(/C=C/C(=O)N2CCOCC2)cc1 | -146.9*
Clc1ccc(-c2csc(N/N=C\c3cccnc3)n2)cc1 | -76.9*
COc1ccccc1-c1ccc(SCc2ccccc2F)nn1 | -74.4*
Brc1ccccc1OCCCCn1cnc2ccccc21 | -138.1*
COC(=O)c1ccc(/C=N/Nc2nc(C)c(C)s2)cc1 | -187.7*
O=C(c1cc(-c2ccc(F)cc2)on1)N1CCOCC1 | -110.6*
CCOC(=O)c1ccc(NC(=O)C2CCCN(c3cnccn3)C2)cc1 (stereo unspecified) | -88.4*
N#CCCCCn1ccc(NC(=O)c2ccc(Cl)cc2O)n1 | -80.9*
CSc1cccc(NC(=O)Nc2ccccc2)c1 | -111.4*
CSc1nc(-c2ccc(Cl)cc2)nn1C(=O)c1ccccc1 | -134.3*
Cc1ccc(N/C=C(/C#N)c2ccsc2)cc1 | -174.9*
Nc1c(S(=O)(=O)c2cccc(Cl)c2)c2nc3ccccc3nc2n1/N=C/c1ccc(O)c(O)c1 | 88.8
SMILES | aSyn UTR act
CCOc1ccc(NC(=O)c2cccs2)c([N+](=O)[O-])c1 | -219.1*
CCc1ccc(C2=NN(C(C)=O)C(c3ccco3)C2)cc1 (stereo unspecified) | -202.4*
Cc1cccc(C2NC(=O)c3c(sc(C)c3C)N2)c1O (stereo unspecified) | -86.9*
CN(C)c1ccc(/C=N/NC(=O)c2ccccc2)cc1 | -120.0*
O=C(Cc1cccs1)Nc1nc2ccccc2s1 | -82.2*
CC(C)(C)NC(=O)COC(=O)c1ccccc1Nc1ccc(SC(F)F)cc1 | -145.2*
CN(CC(=O)Nc1cccc(F)c1)C(=O)CCCNC(=O)c1ccc(Cl)cc1 | -90.9*
CCC(=O)Nc1ccc2oc(-c3ccccc3Br)nc2c1 | -185.8*
Cc1ccc(/C=N/NC(=O)c2cc(-c3cccnc3)nc3ccccc23)cc1 | 80.9
O=C(NC(=S)Nc1ccc2c(c1)OCCO2)c1ccccc1F | -154.5*
CCN1CCN(c2ccc(NC(=O)c3ccc(F)cc3)cc2Cl)CC1 | -93.8*
COc1ccc(C(=O)CC(=O)c2ccccc2O)cc1 | -218.0*
CCc1nc(N)nc(N)c1-c1ccc(Cl)cc1 | 84.5
CC(C)c1nc2oc3c(NCc4ccccn4)ncnc3c2c2c1COC(C)(C)C2 | 51.4
COc1cc(/C=N/Nc2ccccn2)ccc1O | -90.7*
C/C(=N/NC(=O)c1ccoc1C)c1ccc(NC(=O)c2ccncc2)cc1 | -206.5*
COc1cccc(NC(=O)CSc2nnc(-c3cccc(OC(C)C)c3)n2N)c1 | -73.2*
CCCCn1c(/C=N/Nc2nc3ccccc3[nH]2)nc2ccccc21 | -432.6*
COc1ccc(C(=O)Nc2cc(Cl)ccc2Cl)c(OC)n1 | -90.5*
Cc1cc(C)n2ncc(C(=O)Nc3ccc(Cl)c(Cl)c3)c2n1 | -105.6*
CSc1nc2c(cnn2-c2ccccc2)c(=O)n1N | -91.6*
Cc1c(N/N=C(\C#N)C(=O)c2ccc(Cl)cc2)c(=O)n(-c2ccccc2)n1C | 86.3
N/C(=N\OC(=O)c1ccc2c(c1)OCO2)c1ccncc1 | -101.7*
Cc1ccc(-c2cc(C(=O)NCCCN3CCCC3)c3ccccc3n2)cc1C | -63.0*
COc1cccc(C2=CC(c3cc(OC)ccc3OC)n3nnnc3N2)c1 (stereo unspecified) | -165.0*
SMILES | aSyn UTR act
Cc1ccc(COc2ccccc2-c2cc(C(=O)N/N=C/c3cccnc3)[nH]n2)cc1 | -76.7*
COc1cccc(NC(=O)CSc2nnc(-c3ccc(C)cc3)o2)c1 | -114.5*
CC(C)(C)c1ccc(NC(=O)c2ccc(=O)[nH]n2)cc1 | -101.9*
C=CCN1C(=O)S/C(=C\c2ccc(N3CCOCC3)cc2C)C1=O | -151.6*
COc1ccc(/C=N\Nc2ccccn2)c(OC)c1 | -154.5*
O=C(COc1ccc2ccccc2c1)Nc1cccnc1Cl | -77.2*
COC(=O)c1sccc1NC(=O)c1cc2c(s1)CCCC2 | -133.2*
CCn1c(C)cc(O)c(C(=O)Nc2cccc(Cl)c2)c1=O | -95.6*
Cc1ccc(CNc2ccc3c(c2)nc(C)n3C)cc1 | -64.0*
Nc1c(C(=O)N2CCCC2)sc2nc(-c3ccccc3)ccc12 | -190.4*
